Screening data from PubChem.
Shown are actives, neighbours in structure and some others; about 22% of the full set was active somewhere.
Shiga toxin inh = inhibitors of Shiga toxin in Vero cells. Vero cells, Shiga toxin protein synthesis inhibition reporter. inhibition, % at 38.7 µM. hit rate 9.2% among 290,000; in the data active = inhibition mostly above about 28%, no sharp cut-off; inactive = mostly below about 43%; also: 0% is about no effect
LmPK inh = inhibitors of Leishmania mexicana pyruvate kinase; Q27686; purified LmPK, Kinase-Glo ATP luminescence, 1 h; Potency, µM (doses to about 57.5 µM), for the others: at the top dose activity change, negative = inhibition, actives largely listed as inhibitors; hit rate 0.37% among 290,000; AID 1721; also: potency is read from the fitted curve at half-maximal effect; % is scaled to controls: 0 for no effect and ±100 for the full control effect
Target sequence (Q27686 whole entry, looked up): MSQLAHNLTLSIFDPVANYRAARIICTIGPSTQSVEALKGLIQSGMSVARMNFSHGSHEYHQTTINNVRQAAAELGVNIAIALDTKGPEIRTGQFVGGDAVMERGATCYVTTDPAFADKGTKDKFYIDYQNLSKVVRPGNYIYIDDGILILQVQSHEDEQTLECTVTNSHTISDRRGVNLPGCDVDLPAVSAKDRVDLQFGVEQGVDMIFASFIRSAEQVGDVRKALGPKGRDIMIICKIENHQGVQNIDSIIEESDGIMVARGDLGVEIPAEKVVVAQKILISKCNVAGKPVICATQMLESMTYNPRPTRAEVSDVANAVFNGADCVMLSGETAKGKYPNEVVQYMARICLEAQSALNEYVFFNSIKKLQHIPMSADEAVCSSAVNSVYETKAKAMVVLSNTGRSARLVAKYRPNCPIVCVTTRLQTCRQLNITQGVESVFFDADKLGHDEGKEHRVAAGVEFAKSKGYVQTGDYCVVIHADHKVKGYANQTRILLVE
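In 50 mM imidazole pH 7.2 with 7 mM MgCl2, LmPK (0.1 nM) turned over PEP (0.5 mM) and ADP (0.1 mM) for 1 h at room temperature. Luciferase read-out of ATP.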
CHX counter = counter-screen for Shiga toxin inhibitors: cycloheximide protein synthesis inhibition. AID 2314. hit rate 12% among 300,000. cell reporter, cycloheximide protein synthesis inhibition counterscreen. max response, %; in the data active = max response mostly above about 13%, no sharp cut-off; inactive = mostly below about 14%; also: read at 38.3 µM for the half of the compounds with a filed dose; 0% is about no effect
Pf growth 96h = P. falciparum growth inhibition at 96 hour, primary screen for plastid delayed-death inhibitors; hit rate 6.9% among 320,000; Potency, µM (doses to about 28.7 µM), for inactives: top-dose activity change, negative = inhibition, actives largely listed as inhibitors; P. falciparum luciferase reporter growth, 96 h; AID 504834; also: potency is read from the fitted curve at half-maximal effect; % is scaled to controls: 0 for no effect and ±100 for the full control effect
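Plates of compound plus infected erythrocytes (2% hematocrit, 0.05% parasitemia final) incubate 96 hours, 37 C, 5% CO2. Detection reagent added; reduced luminescence from the parasites' luciferase reporter flags inhibition.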
Pf growth 48h = P. falciparum growth inhibition at 48 hours (one generation). P. falciparum luciferase growth in erythrocytes, 48 h. Potency, µM (top dose mostly 28.7 µM), inactives show top-dose activity change, negative = inhibition, most hits filed as inhibitors. hit rate 5.9% among 310,000; also: potency is read from the fitted curve at half-maximal effect; % is scaled to controls: 0 for no effect and ±100 for the full control effect
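Compounds are pin-transferred into medium, infected erythrocytes (2% hematocrit, 0.1% parasitemia final) are added, and plates sit one parasite generation at 37 C in 5% CO2. Detection reagent is then added and luminescence measured.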
An asterisk follows results filed as active; [ ] = another dose, or the depositor's remark. Unless noted, calls follow the shape of the dose curve; as a rule, active = well fitted inhibition curve with a large enough effect; inconclusive = small, poorly fitted or top-dose-only effect, or another doubt; inactive = no such curve, though single readings can be large or run the other way.

`CCc1ccc(-c2cc3c(=O)n(CC(=O)NCc4ccccc4F)ncn3n2)cc1` gave Shiga toxin inh 10.3, LmPK inh -10.8%, CHX counter 1.9, Pf growth 96h inconclusive and Pf growth 48h 45.1%.
C=CCn1c(NCc2ccco2)nc2ccccc21 was read as Shiga toxin inh -4.8, LmPK inh 0.8%, CHX counter -3.3, Pf growth 96h 27.1% and Pf growth 48h 2.3%.
For O=C(OCCCOC(=O)c1ccc(O)cc1)c1ccc(O)cc1 the results were Shiga toxin inh 12.9, LmPK inh -9.9%, CHX counter 2.1, Pf growth 96h inconclusive and Pf growth 48h -5.7%.
CCOc1ccc(/C=C2\SC(=S)N(CCC(=O)Nc3ccccc3C(=O)O)C2=O)cc1 was read as Shiga toxin inh -6.1, LmPK inh 9.7%, CHX counter -0.6, Pf growth 96h -7.3% and Pf growth 48h 5.5%.
`O=C(CSc1ncn[nH]1)c1cc2ccccc2o1` gave Shiga toxin inh 43.0, LmPK inh 4.5%, CHX counter 19.7*, Pf growth 96h 16.7% and Pf growth 48h 0.0%.
Screening O=C1/C(=C/c2cccc(Cl)c2)SC(=S)N1CCC(=O)N1CCCCC1CCO (stereo not given) returned Shiga toxin inh 25.8, LmPK inh -7.4%, CHX counter 14.7, Pf growth 96h inconclusive and Pf growth 48h inconclusive.
`C/C(=N\NC(=O)c1ccccc1O)c1ccc(NC(=O)c2ccccc2)cc1` gave Shiga toxin inh 68.8*, LmPK inh -7.1%, CHX counter 38.0*, Pf growth 96h -14.8% and Pf growth 48h 29.2%.
For COc1cccc2cc(-c3ccccc3)c(=O)oc12 the results were Shiga toxin inh 103.9*, LmPK inh inconclusive, CHX counter 47.8*, Pf growth 96h 24.0% and Pf growth 48h 103.7%.
Screening CCCCCCCNC(=O)C1(CC2CC(c3cccc(Br)c3)=NO2)CCN(C(=O)C2CCCC2)CC1 (stereo not given) returned Pf growth 96h 9.28µM* and Pf growth 48h 5.22µM*.
Screening COc1ccc(-c2cc(C(=O)N3CCN(C(c4ccccc4)c4ccccc4)CC3)no2)cc1 returned Shiga toxin inh 14.1, LmPK inh -4.7%, CHX counter 5.9, Pf growth 96h 11.7µM* and Pf growth 48h inconclusive.
For CCC1=Nc2cc(C(=O)NCCCOC)ccc2Sc2ccccc21 the results were Shiga toxin inh -8.5, LmPK inh 8.5%, CHX counter -5.2 and Pf growth 96h -40.6%.
CC(C)[C@H](NC(=O)[C@H](CCC(N)=O)NC(=O)CNC(=O)[C@@H]1CCCN1C(=O)[C@H](Cc1ccc(O)cc1)NC(=O)CN)C(=O)O was read as Shiga toxin inh 6.9 and CHX counter -3.1.
CCOC(=O)c1ccc(Nc2nc(C(=O)OCC)nc3ccccc23)cc1 was read as Shiga toxin inh -9.5, LmPK inh 4.6%, CHX counter -2.9, Pf growth 96h -14.7% and Pf growth 48h 9.28µM*.
`CCN(CC(=O)NCc1cccs1)C(=O)CCC(=O)c1ccc(F)cc1` gave Pf growth 96h 3.0% and Pf growth 48h -6.7%.
For Cc1ccc(Cl)c(OCC(=O)Nc2cc(S(=O)(=O)N3CCOCC3)ccc2N2CCCC2)c1 the results were Shiga toxin inh -6.7, LmPK inh -1.5%, CHX counter -0.5, Pf growth 96h 8.28µM* and Pf growth 48h 11.7µM*.
For Cc1ccc(C(=O)N=c2sccn2C)cc1C the results were Shiga toxin inh -16.4, LmPK inh -5.7%, CHX counter -1.7, Pf growth 96h -8.4% and Pf growth 48h 10.3%.
Screening CCOC(=O)C1=NNC(C(=O)c2ccc(Cl)cc2)C1c1ccccc1 (stereo not given) returned Shiga toxin inh 11.8, LmPK inh 0.9%, CHX counter -1.2, Pf growth 96h 0.0% and Pf growth 48h 2.9%.
C=C(Br)Cn1c(CCC)nc2ccccc21 was read as Shiga toxin inh 8.7, LmPK inh -4.5%, CHX counter 9.1, Pf growth 96h 10.4µM* and Pf growth 48h -14.3%.
For Cc1onc(-c2c(F)cccc2Cl)c1C(=O)N=C(N)N1CCCC1 the results were Shiga toxin inh 20.6, LmPK inh 4.5%, CHX counter 1.0, Pf growth 96h -9.7% and Pf growth 48h 6.3%.
`O=C(CSc1nc2ccccc2n1CC(=O)N1CCCC1)N1CCN(C(=O)c2ccco2)CC1` gave Shiga toxin inh 9.0, LmPK inh -4.4%, CHX counter -1.6, Pf growth 96h 6.57µM* and Pf growth 48h -15.6%.
CCC(Oc1ccc(Br)cc1Cl)C(=O)Nc1nnc(C2CC2)s1 (stereo not given) was read as Shiga toxin inh 19.1, LmPK inh 2.6%, CHX counter -6.0, Pf growth 96h -25.8% and Pf growth 48h -2.4%.
`COc1ccc(N(C)S(=O)(=O)c2cccc(C(=O)N3CCN(c4ccccc4)CC3)c2)cc1` gave Pf growth 96h inconclusive and Pf growth 48h 10.4µM*.
Screening CC(C)(C)c1ccc(-c2cc(N)n[nH]2)cc1 returned Shiga toxin inh 25.2, LmPK inh 3.0%, CHX counter 12.7 and Pf growth 96h 19.2%.
`COc1cccc(NC(=O)Nc2ccccc2Br)c1` gave Shiga toxin inh 73.7*, LmPK inh inconclusive, CHX counter 53.0*, Pf growth 96h 18.8%[5.75 µM] and Pf growth 48h 133.0%.
`Cc1ccc(CNC(=O)C2(S(=O)(=O)c3ccccc3)CC=CC2)cc1` gave Shiga toxin inh 43.7*, LmPK inh -7.2%, CHX counter 40.6*, Pf growth 96h 83.6% and Pf growth 48h 62.9%.
O=C(OCC(=O)N1CCOCC1)c1cc(F)c(F)cc1Cl was read as Shiga toxin inh 1.4, LmPK inh 1.5%, CHX counter -3.4, Pf growth 96h 25.6% and Pf growth 48h 17.0%.
C[C@H](NC(N)=O)C(=O)Nc1ccc(OCc2ccccc2)cc1 was read as Shiga toxin inh 66.0, LmPK inh 4.2%, CHX counter 59.0*, Pf growth 96h inactive and Pf growth 48h 384.5%.
COc1ccc(C(=O)c2sc3nc(C)cc(-c4cccs4)c3c2N)cc1OC was read as Shiga toxin inh -18.2, LmPK inh 2.2%, CHX counter -3.1, Pf growth 96h inconclusive and Pf growth 48h inconclusive.
For CC(NC(=S)NC1CCCCC1)c1ccc(C(C)(C)C)cc1 (stereo not given) the results were Shiga toxin inh 1.3, LmPK inh 1.3%, CHX counter 5.4, Pf growth 96h -6.6% and Pf growth 48h 5.86µM*.
